The results in this text go back to PubChem BioAssay (EPA / NIEHS).

Usually AC50 stands for the concentration giving half of the maximal activity seen.

“And” between values parts separate entries of the source, which are not always exact repeats. Equal entries are not always repeated. Some compounds were tested as several samples or in several runs, with calls that do not always agree. The source made the active and inactive calls. The calls were made as follows: active = hit-call score of the fitted dose curve at least 0.9, where 1 is the maximum; inactive = score below 0.9.

Read-out in the test: TIMP metallopeptidase inhibitor 1 (TIMP1), TIMP1 (gene 7076)
The test can be described thus: BSK_hDFCGF_TIMP1: BioMAP Diversity Plus: hDFCGF Assay for TIMP metallopeptidase inhibitor 1 (TIMP1) Biomarker Activity (AID 2283062). Particulars: primary human foreskin fibroblasts; actives raise or lower the signal. Here is the method:
BSK_hDFCGF is a cell-based, multiplexed-readout assay that uses foreskin fibroblast, a human skin primary cell, with measurements taken at 24 hours after chemical dosing in a 96-well plate.BSK_hDFCGF_TIMP1 is an assay component measured in the BSK_hDFCGF assay. It measures TIMP-1 antibody related to regulation of gene expression using ELISA technology.Data from the assay component BSK_hDFCGF_TIMP1 was analyzed into 1 assay endpoint. This assay endpoint, BSK_hDFCGF_TIMP1, was analyzed with bidirectional fitting relative to DMSO as the negative control and baseline of activity. Using a type of binding reporter, gain or loss-of-signal activity can be used to understand changes in the signaling as they relate to the gene TIMP1. Furthermore, this assay endpoint can be referred to as a primary readout, because this assay has produced multiple assay endpoints where this one serves a signaling function. To generalize the intended target to other relatable targets, this assay endpoint is annotated to the protease inhibitor intended target family, where the subfamily is metalloproteinase inhibitor.
The levels of cell surface (or secreted, indicated by the prefix "s") biomarker endpoints were measured by ELISA. Overt cytotoxicity to cells in confluent adherent cultures (all systems other than the BT system) was assessed by measuring total protein levels using sulforhodamine B (SRB) staining in parallel cultures at the time of biomarker measurements, indicated as SRB endpoints. For proliferation assays for adherent cell types, individual cell types are cultured at sub-confluence and relative cell numbers quantified by SRB staining at time points optimized for each system (48 h: 3C and CASM3C systems; 72 h: BT and HDF3CGF systems; 96 h: SAg system). SRB was performed by staining cells with 0.1% SRB after fixation with 10% TCA and reading wells at 560 nm.Viability and proliferation of PBMC (T cells) was quantified by Alamar Blue reduction for the SAg and BT systems. For PBMC viability (referred to as PBMC Cytotoxicity within the assay endpoint names), cells were plated (75,000/well in a 96-well plate) and then chemical samples added for 1 h before addition of activators, SEB and TSST-1 (20 ng/mL final concentration each). Cells were incubated for 90 h. Then, Alamar Blue (20 uL/well) (Invitrogen, Cat DAL1100) was added for 6 h, and the plates were read with a fluorescence microplate reader at 546/580 nm (excitation/emission). For PBMC proliferation, cells were plated and activated as above but incubated for only 16 h prior to addition of Alamar Blue. Plates were read after 6 h.
Consider `O=[N+]([O-])c1ccc(O)cc1`, for which the result was inactive.

As for `CCCCCCCC(=O)O`, the result was inactive.

Take `O=c1c(-c2ccc(O)cc2)coc2cc(O)ccc12`: the result was inactive.

Regarding `OCCC(F)(F)C(F)(F)C(F)(F)C(F)(F)C(F)(F)C(F)(F)F`, the result was inactive; the AC50 is 53.1 µM (active) and 47.1 µM (active).

For the compound `CCN(CC)CCNc1ccc(CNC=O)c2sc3ccc(OC)cc3c(=O)c12`, the AC50 is 13.1 µM (active).

For `CCOC(=O)CC(O)(CC(=O)OCC)C(=O)OCC`, the result was inactive.

Consider `Cc1cc(C)c(O)c(C)c1`, for which the outcome was inactive.

On to `CC(=O)NC1(c2cccc(F)c2)CCN(CC[C@@]2(c3ccc(Cl)c(Cl)c3)CN(c3ccccc3)C(=O)CO2)CC1`, for which the AC50 was 26.7 µM (active).

With `CC(C)(C)c1cccc(C(C)(C)C)c1O`, the AC50 is 36.3 µM (active).

As to `C#C[C@]1(O)CC[C@H]2[C@@H]3CCC4=CC(=O)CC[C@@H]4[C@H]3CC[C@@]21C`, the outcome was inactive.

Regarding `CN1CCC[C@H]1c1cccnc1`, the outcome was inactive.

Consider `CCCCC(CC)COC(=O)CCCCC(=O)OCC(CC)CCCC` (stereo not given), for which the outcome was inactive.

For the compound `O=C(OCCOCCOC(=O)c1ccccc1)c1ccccc1`, the result was inactive.

For `CCCCCCCCCCCCN1CCCC1=O`, the AC50 is 32.7 µM (active).

In the case of `CCCOc1sc(C(=O)N2CCC(c3cc(CN)ccc3F)CC2)c(C)c1Br`, the AC50 was 10.6 µM (active).

For `CCc1ccc(CCOc2ccc(CC3SC(=O)NC3=O)cc2)nc1` (stereo not given), the result was inactive.

With `N#C[C@@H]1CC(F)(F)CN1C(=O)CNC1CC2CCC(C1)N2c1ncccn1` (stereo not given in full), the outcome was inactive.

Turning to `CC(=O)CC(C)(C)O`, the result was inactive.

In the case of `CC(O)CO` (stereo not given), the outcome was inactive.

On to `ClC1=C(Cl)C(Cl)(Cl)C(Cl)=C1Cl`, for which the AC50 is 12.4 µM (active).

`c1ccc2c(c1)Cc1ccccc1-2`: the result was inactive.

Consider `Cc1cc(CCN2CCN(c3nsc4ccccc34)CC2)cc2c1NC(=O)CC2(C)C`, for which the AC50 was 9.33 µM (active).

As for `Cc1oc(-c2ccccc2)nc1CCOc1ccc(C[C@H](Nc2ccccc2C(=O)c2ccccc2)C(=O)O)cc1`, the AC50 was 3.99 µM (active).

Turning to `CCc1nn(C2CCCCC2)c2cc(C3(C#N)CCC(C(=O)O)CC3)ccc12` (stereo not given), the AC50 was 3.54 µM (active).

As to `c1ccc2c(c1)ccc1ccccc12`, the outcome was inactive.

As to `CC(C)CCCCCCOC(=O)CCCCC(=O)OCCCCCCC(C)C`, the result was inactive.

Turning to `CN1CCN(c2ccccc2/C=C2\SCCN(c3ccc(Cl)c(Cl)c3)C2=O)CC1`, the AC50 is 33.7 µM (active).

As for `CCC(=C(c1ccc(O)cc1)c1ccc(OCCN(C)C)cc1)c1ccccc1`, the AC50 is 12.1 µM (active).

In the case of `CCCCC(CC)COC(=O)CCCCC(=O)OCc1ccccc1` (stereo not given), the result was inactive.

Turning to `OC1CCCCC1`, the outcome was inactive.

With `C[C@@H]1C[C@H]2[C@@H]3CCC4=CC(=O)C=C[C@]4(C)[C@@]3(F)[C@@H](O)C[C@]2(C)[C@@]1(O)C(=O)COP(=O)(O)O`, the outcome was inactive and the AC50 was 2.65 µM (active).

Regarding `CCCCCCCCCCCCCC[N+](C)(C)C`, the AC50 was 5.39 µM (active).

For `FC(F)(I)C(F)(F)C(F)(F)C(F)(F)C(F)(F)C(F)(F)I`, the AC50 is 6.72 µM (active) [middle of 5 runs].

For the compound `CC[C@H](C)[C@@H](C(=O)O)n1sc2ccccc2c1=O`, the outcome was inactive.

`C=C(C)C(=O)OCCC(F)(F)C(F)(F)C(F)(F)C(F)(F)C(F)(F)C(F)(F)F`: the outcome was inactive.

Turning to `O=C(O)c1ccccc1C(c1ccc(O)cc1)c1ccc(O)cc1`, the outcome was inactive.

For `NC(=O)N(O)[C@@H]1C=C[C@H](Oc2cccc(Oc3ccc(F)cc3)c2)C1`, the result was inactive.

For `CCCCCCCCC(=O)O`, the result was inactive.
